An excerpt weighted towards active compounds, which were near 7.6% of everything screened.
p53 reactivation: qHTS assay for re-activators of p53 using a Luc reporter; H1299 p53-A138V BP100-luciferase reporter, luminescence, 24 h; Potency, µM (series often up to 92.2 µM), for the others: at the highest dose activity change, positive = activation, actives largely listed as activators; actives 0.063% (n = 320,000); AID 504706, 2011; note: potency is the fitted concentration of half-maximal effect; % of control where 0% means no effect; nearly all actives have a fitted effect of over 45% in size
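p53-null H1299 cells stably carrying temperature-sensitive p53-A138V and a BP100-luciferase reporter were pinned with compounds (4-point, 1:5 series) and held 24 hrs at 37 deg C. Luminescence was read 10 min after detection reagent.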
RORgamma inh: qHTS for inhibitors of ROR gamma transcriptional activity | actives 5.4% (n = 310,000) | Drosophila S2 Gal4-RORgamma UAS-luciferase reporter, 20 h | AID 2551, 2010 | Nuclear receptor ROR-gamma (Mus musculus), P51450 | Potency, µM (series often up to 53.6 µM), for the others: top-dose activity change, negative = inhibition, most hits filed as inhibitors; note: potency is the fitted concentration of half-maximal effect; % is set by controls: 0 for no effect and ±100 for the full control effect; nearly all actives have a fitted effect of over 60% in size
Target sequence (P51450 whole entry, looked up, the tested form may be a part): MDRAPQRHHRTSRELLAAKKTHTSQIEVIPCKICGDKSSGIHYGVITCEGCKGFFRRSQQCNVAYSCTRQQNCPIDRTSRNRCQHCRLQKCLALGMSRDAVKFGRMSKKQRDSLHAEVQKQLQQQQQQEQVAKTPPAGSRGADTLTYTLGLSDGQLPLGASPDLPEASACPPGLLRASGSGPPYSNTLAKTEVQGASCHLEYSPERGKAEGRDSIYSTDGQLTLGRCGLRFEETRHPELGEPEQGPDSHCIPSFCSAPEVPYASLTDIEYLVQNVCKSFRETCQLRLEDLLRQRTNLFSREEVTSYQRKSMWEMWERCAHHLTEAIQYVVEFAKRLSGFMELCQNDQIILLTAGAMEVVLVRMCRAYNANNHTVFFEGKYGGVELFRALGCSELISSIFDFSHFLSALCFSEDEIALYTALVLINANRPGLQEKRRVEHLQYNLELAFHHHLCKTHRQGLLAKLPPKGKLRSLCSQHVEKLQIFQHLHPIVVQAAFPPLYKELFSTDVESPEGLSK
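Using a luciferase readout, inhibitors were identified by reduced reporter activity in Drosophila cells coexpressing a copper-inducible Gal4–ROR gamma fusion and UAS-driven Photinus luciferase, incubated 20 hr after 700 uM copper sulfate.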
Giardia killer: Small Molecules that selectively kill Giardia lamblia: qHTS; activity change, % at 7.66 µM, hits read low; actives 0.15% (n = 340,000); Giardia lamblia trophozoite viability; in the data active = activity change below about -80%; inconclusive = between about -30% and that limit;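 note: parasites exposed to compound for two days anaerobically before the ATP read; % is set by controls: 0 for no effect and ±100 for the full control effect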
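Killing of trophozoites was scored by loss of ATP luminescence after a 48 hrs anaerobic exposure to compounds at 37 deg C, using 100 cells per well.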
ELG1 DNA repair: qHTS screen for small molecules that inhibit ELG1-dependent DNA repair in human embryonic kidney (HEK293T) cells expressing luciferase-tagged ELG1; HEK293T ELG1-luciferase reporter, luminescence, 16 h; DNA damage induced by 5-fluorouridine; AID 504467, 2011; Potency, µM (highest dose often 46.1 µM), without a hit: at the top dose activity change, negative = inhibition, usual class: inhibitors; actives 2.3% (n = 330,000); note: potency is the fitted concentration of half-maximal effect; % is set by controls: 0 for no effect and ±100 for the full control effect; nearly all actives have a fitted effect of over 55% in size
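Reporter activity after DNA damage by 5-fluorouridine is monitored. Compound-treated cells incubate 16 hr at 37 °C, then ONE-Glo is added for 30 min before luminescence reading.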
Gal4-VP16 FLuc: VP16 counterscreen qHTS for inhibitors of ROR gamma transcriptional activity | Drosophila S2 Gal4-VP16 UAS-luciferase, luminescence, 20 h | Potency, µM (doses to about 53.6 µM), without a hit: at the top dose activity, negative = inhibition, actives largely listed as inhibitors | actives 3.5% (n = 310,000) | AID 2546, 2010;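 note: Gal4-VP16 expression switched on by copper sulfate through the metallothionein promoter; potency is the fitted concentration of half-maximal effect; % is set by controls: 0 for no effect and ±100 for the full control effect; nearly all actives have a fitted effect of over 50% in size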
BRCA1 expr act: qHTS Assay to Identify Small Molecule Activators of BRCA1 Expression; MCF7-BRCA1-FFLuc reporter, luminescence, 48 h; response scale: scaled: vehicle 0%, 10 µM genistein 100%; Potency, µM (highest dose often 46.1 µM), inactives show at the top dose activation, most hits filed as activators; actives 1.1% (n = 380,000); AID 624202, 2012; note: potency is the fitted concentration of half-maximal effect; nearly all actives have a fitted effect of over 80% in size
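Reporter cells (MCF7, BRCA1 promoter-firefly luciferase) received library compounds across a concentration series for 48 h. End-point luminescence was measured and concentration-effect curves derived after normalization.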
Active calls of the source: *; u = inconclusive; x = not tested or not shown; [ ] = remark or other dose. Unless noted, calls come from the whole dose curve; as a rule, active = well fitted curve in the direction sought with a large enough effect; inconclusive = small, poorly fitted or top-dose-only effect, or another doubt; inactive = no such curve, though single readings can be large; an effect the other way counts as inactive or inconclusive.

SMILES	p53 reactivation	RORgamma inh	Giardia killer	ELG1 DNA repair	Gal4-VP16 FLuc	BRCA1 expr act
COc1ccc(NC(=O)CC2SC(=NCC3CCCO3)NC2=O)cc1 (configuration not stated)	-4%	-1%	7	6%	0%	3%
CC(=O)c1c(C)[nH]c(C(=O)N2CCN(c3cc(Cl)ccc3C)CC2)c1C	-1%	5%	-15	3.7µM*	-3%	-78%
CCn1c(SCC(=O)Nc2ccc(C(C)=O)cc2)nc2nc3c(cc2c1=O)COC(C)(C)C3	12%	1%	-20	u	20%	80%
OC(COc1ccc(CNCc2cccnc2)cc1)CN1CCc2ccccc2C1 (configuration not stated)	-5%	9%	20	2%	1%	18%
CCN(CC)c1ccc(/C=C(/C#N)C(=O)NCc2ccccc2)o1	27%	u	-8	u	0%	10µM*
O=C(CSc1nnc(-c2ccccc2O)o1)N1CCc2ccccc2C1	-1%	10µM*	-23	-29%	u	3%
O=C(CCc1ccccc1)NC(NC(=S)Nc1ccc(Br)cc1)C(Cl)(Cl)Cl (configuration not stated)	-6%	u	9	u	4.5µM*	-62%
COc1cc(C(C[N+](=O)[O-])c2c(N)n(C)c(=O)n(C)c2=O)ccc1O (configuration not stated)	-9%	14µM*	4	-4%	-86%	-58%
Cc1ccc(CNC(=O)CCC(=O)c2cccs2)cc1	-1%	13µM*	8	11%	-3%	0%[1.84 µM]
CCOC(=O)c1c(C)n(C)c2ccc(OCC(O)CNC(CC)CO)cc12 (configuration not stated)	-17%	-13%	6	5%	-2%	9%
C=C(C)CNC(=S)N/N=C1\CCCCc2ccccc21	7%	1.4µM*	-1	-13%	1.8µM*	-20%
Cc1cc(C)n(CCC(=O)N/N=C/c2ccccc2O)n1	24%	1.3µM*	0	u	1.3µM*	-66%
COc1cc(-c2nc(-c3cccnc3)no2)cc(OC)c1OC	-8%	-2%	-11	23µM*	-8%	1%
COc1ccc(F)cc1CN1CCN(C(=O)CCC(=O)Nc2nnc(C3CCCCC3)s2)CC1	2%	1%	6	-6%	-8%	-22%
C/C(=N\NC(=O)c1ccc2c(c1)OCO2)c1ccc(C(=O)O)s1	10%	-16%	6	u	-3%	48%
COc1ccccc1CNC(=O)C1CCN(S(=O)(=O)c2ccc3c(c2)CC(C)N3C(C)=O)CC1 (configuration not stated)	-5%	0%	0	u	-4%	-8%
CCOC(=O)c1c(NC(=O)c2ccc(C)cc2)sc2c1CC(C)(C)OC2	-3%	-7%	-4	8.2µM*	1%	-6%
COc1ccc(CN2CCN(CC3CC3)CC2CCO)c(C)c1C (configuration not stated)	x	x	27	14%	x	0%
COc1cc(OC)cc(-c2nnc(Sc3ccc(C=O)cc3[N+](=O)[O-])o2)c1	-26%	-36%	x	28%	-23%	x
CCOc1ccccc1C(=O)Nc1ccc2nc(N3CCN(c4ncccn4)CC3)cc(C)c2c1	x	x	u	x	x	-105%
CCN(CC)CCNc1ncnc2c1sc1nc(N3CCCC3)c3c(c12)CC(C)(C)OC3	-3%	11µM*	11	u	u	-96%
O=C(NC(=S)Nc1c(Cl)ccc2nsnc12)c1ccccc1F	9%	1.4µM*	24	16%	-12%	4%
Cc1cc(C)c2[nH]c(=O)c(CN(Cc3cccs3)C(=S)NCc3ccco3)cc2c1	-2%	-11%	8	21µM*	11%	-49%
